# Experimental data from PubChem BioAssay (NCI).
# This is part of a sample that, as a whole, favours compounds with a hit. Of some 83,000 tested, about 20% had one in any assay.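 Values shown are percent growth following 48 h exposure of cells in 96-well plates to a single concentration of compound; below 10 was considered active.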 Activity calls are given as the source filed them.
# System: HL-60(TB) leukemia
# Assay: NCI-60 one-dose screen, 48 h (100 = growth as untreated, 0 = no growth, -100 = all killed)
# Conditions: 10 µM unless noted
row,Structure (SMILES),growth
1,CCOc1ccc(NC(=O)Nc2ccc(OCC)cc2)cc1,96.7% (inactive)
2,CCN(CC)Cc1cc(Nc2nc(NC3CCC(N(C)C)CC3)c3ccccc3n2)ccc1OC (stereo not given),69% (inactive)
3,O=C(CCc1nnc2sc(Cc3ccccc3Cl)nn12)c1nc2ccccc2[nH]1,104% (inactive)
4,CNc1ccc(N)cc1,109% (inactive)
5,CCCCCCCCCCCCCCCCCCOc1ccccc1CC(=O)NCC[N+]1(C)CCOCC1,-10.6% (active)
6,CCCCOc1c(N)cc(Cl)cc1C(=O)OCCN(CC)CC,51% (inactive)
7,COc1ccc2c(c1)/C(=C1\S/C(=N/c3nnc(C)s3)NC1=O)C(=O)N2Cc1ccc(Cl)cc1,53.8% (inactive)
8,Cc1ccc(C)c2c1sc1nc3n[nH]c(N)c3c(=N)n12,112% (inactive)
9,COc1ncc(-c2ccc3nccc(C#CCCCCC(=O)O)c3c2)cc1NS(=O)(=O)c1ccc(F)cc1F,26.8% (inactive)
10,COc1ccc(/C=C2\CCCC3=C2N=C2SC=NN2C3c2ccc(OC)c(OC)c2)cc1OC (stereo not given),15% (inactive)
11,CCOc1nc(-c2ccccc2)cc2c(O)c(-c3nnco3)[nH]c(=O)c12,34.6% (inactive)
12,Cc1ccc(-n2nnnc2N)c(C)c1,117% (inactive)
13,COc1cc(NC(=O)c2cc(O)c(CC=C(C)C)c(O)c2)cc2c1O[C@]1(C)CC[C@@H](O)C(C)(C)[C@H]1C2,9.12% (active)
14,Cc1ccc(C(=O)c2ccc(CC(=O)NN3C(=O)c4ccccc4C3=O)n2C)cc1,100% (inactive)
15,Cc1ccc(Nc2nc(NCCO)c3ccccc3n2)cc1C,-10.3% (active)
16,CCc1nn2c(-c3ccccc3)c(-c3cc(OC)c(OC)c(OC)c3)nc2s1,68% (inactive)
17,CN(C)CCCN(CCC1CCCCC1)CCC1CCCCC1,30.1% (inactive)
18,COc1cc(C2CC(c3ccccc3)=NN2C(C)=O)cc(OC)c1OC (stereo not given),14.2% (inactive)
19,CS(=O)(=O)Nc1cc(-c2ccc3ncnc(Nc4ccc(F)c(Cl)c4)c3c2)cnc1Cl,1.75% (active)
20,COc1ccc(Oc2nc(NC3CCCC3)nc(Sc3ccc(OC)cc3)n2)cc1,48.3% (inactive)
21,COc1cc(C2CC(c3cccc(Nc4ccncc4)c3)=NN2c2cc(Cl)cc(Cl)c2)cc(OC)c1OC (stereo not given),-44.7% (active)
22,COc1cc(C2=NN(C(C)=O)C(c3ccc(N(C)C)cc3)C2)cc(OC)c1OC (stereo not given),89.6% (inactive)
23,O=C(N/N=C/c1ccc(Cl)cc1)c1[nH]c2ccc(Cl)cc2c1-c1ccccc1,13% (inactive)
24,C[C@H](CCCC(=O)NCC#CCN1CCN(C)CC1)[C@H]1CC[C@H]2[C@@H]3CC[C@@H]4CC(=O)CC[C@]4(C)[C@H]3CC[C@]12C,94.3% (inactive)
25,CCN(CC)CCNC(=O)C(F)(F)C(F)(F)C(F)(F)F,108% (inactive)
